# From PubChem BioAssay (NCATS)
# Values joined by “and” are separate entries in the source; they are usually repeats but may differ in a detail not shown here. Equal entries are not always repeated. Records with an inconclusive call do not appear. Active and inactive are the calls of the source. Unless noted, calls come from the whole dose curve; as a rule, active = well fitted curve in the direction sought with a large enough effect; inconclusive = small, poorly fitted or top-dose-only effect, or another doubt; inactive = no such curve, though single readings can be large; an effect the other way counts as inactive or inconclusive.
# Key:
# [1] = qHTS Assay for Lipid Storage Modulators (AID 1519; calls by dose curve; for activity change, negative = inhibition: % is set by controls: 0 for no effect and ±100 for the full control effect); settings: Drosophila S3 cells, BODIPY lipid droplet/cell ratio, laser cytometry, cells loaded with oleic acid
# Outline: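 Cells seeded at 5,000 per well were treated with compounds over a concentration series and loaded with oleic acid (400 uM, as added). Lipid droplet fluorescence (488 nm excitation, 500-530 nm channel) was read by laser-scanning cytometry and normalized to 20 uM Triacsin C.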
# [2] = Validation of Assay for Modulators of Lamin A Splicing (AID 1459; active = well fitted curve in the direction sought with a large enough effect in the signal ratio; the % refers to the signal ratio;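 note: cells exposed to compound for two days before reading; 0% is about no effect; ratio rise marks activators and ratio drop marks inhibitors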); settings: Lamin A splicing dual RFP/GFP fluorescence reporter; series mostly up to 9.22 µM
# Outline: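 HeLa S3 lamin A-EGFP/DsRed2 stable clone, 600 cells/well, Opti-MEM 2% FBS; compounds by pin tool; 48 hrs, 37 °C/5% CO2; Acumen 488 nm scan, objects 10-100 um; GFP/RFP intensity ratio.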
# [3] = molecular target: DNA repair nuclease/redox regulator APEX1 (Homo sapiens) (UniProt P27695); assay: qHTS Validation Assay for Inhibitors of the Human Apurinic/apyrimidinic Endonuclease 1 (APE1) (AID 1705;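 note: TAMRA fluorescence gain over two minutes as APE1 cuts a quenched THF abasic duplex; % is set by controls: 0 for no effect and ±100 for the full control effect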); settings: purified APE1 endonuclease activity, fluorescence, titration; series mostly up to 57.1 µM
# Sequence of DNA repair nuclease/redox regulator APEX1 (Homo sapiens) (P27695 whole entry, looked up): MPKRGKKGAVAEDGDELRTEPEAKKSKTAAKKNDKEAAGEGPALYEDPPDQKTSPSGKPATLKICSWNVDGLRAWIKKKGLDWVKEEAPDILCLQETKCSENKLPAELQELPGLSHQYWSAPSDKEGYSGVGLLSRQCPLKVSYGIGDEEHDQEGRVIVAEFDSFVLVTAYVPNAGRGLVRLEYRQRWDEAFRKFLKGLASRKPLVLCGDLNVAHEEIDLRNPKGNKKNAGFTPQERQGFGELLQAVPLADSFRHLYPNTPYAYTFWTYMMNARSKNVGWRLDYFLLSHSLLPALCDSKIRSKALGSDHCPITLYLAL
# Outline: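 qHTS, 1536-well. APE1 + cpd 15 min RT → 50 nM TAMRA/BHQ-2 THF-abasic dsDNA substrate → kinetic fluorescence, 3 reads/60 s; delta(read3−read1) = reaction progress. No-enzyme buffer = negative control.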
# [4] = Counterscreen for APE1 Inhibitors: Fluorescent Dye Displacement Validation Assay (AID 1707); settings: fluorescent dye displacement from DNA; series mostly up to 57.1 µM;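 note: plate controls were ThO with dsDNA and no compound for no effect and ThO without dsDNA for full effect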
# Outline: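 Counterscreen flags promiscuous DNA binders: compounds displacing ThO from duplex DNA (abasic THF site, 50 nM) reduce 540 nm emission (480 nm excitation). ThO 250 nM final; Tris-HCl pH 7.5 with NaCl, MgCl2 and Tween-20.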
# [5] = molecular target: Endonuclease 4 (Escherichia coli (strain K12)) (UniProt P0A6C1); assay: Counterscreen for APE1 Inhibitors: qHTS Validation Assay for Inhibitors of Endonuclease IV (AID 1708); note: % is set by controls: 0 for no effect and ±100 for the full control effect; settings: E. coli endonuclease IV, DNA cleavage fluorescence; series mostly up to 57.1 µM
# Outline: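 Enzyme (2 nM) + compound, 15 min RT; add 50 nM TAMRA/BHQ-2 THF-site dsDNA; kinetic read ex525/em598, 3 reads/60 s; activity = read 3 − read 1. Buffer Tris pH 7.5, 50 mM NaCl, 2 mM MgCl2, DTT, Tween-20.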
# [6] = qHTS for differential inhibitors of proliferation of Plasmodium falciparum line 7G8 (AID 1815); settings: Plasmodium falciparum 7G8 proliferation inhibition; series mostly up to 28.7 µM;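 note: parasite growth measured after three days of incubation; plate controls were vehicle wells for no effect and reference inhibitor wells for full effect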
# [7] = qHTS for differential inhibitors of proliferation of Plasmodium falciparum line GB4 (AID 1816); settings: series mostly up to 28.7 µM;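 note: parasite growth measured after 72 h incubation; 0% = vehicle DMSO and -100% = reference inhibitor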
# [8] = qHTS for differential inhibitors of proliferation of Plasmodium falciparum line 3D7 (AID 1876);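 note: parasite growth measured after three days of culture; 0% = vehicle wells and -100% = reference inhibitor wells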; settings: P. falciparum 3D7 proliferation inhibition; series mostly up to 28.7 µM
# [9] = qHTS for differential inhibitors of proliferation of Plasmodium falciparum line D10 (AID 1877); settings: series mostly up to 28.7 µM;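 note: parasites grown with compound for 72 h before DNA staining; plate controls were vehicle wells for no effect and reference inhibitor wells for full effect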
# [10] = qHTS for differential inhibitors of proliferation of Plasmodium falciparum line Dd2 (AID 1882); settings: series mostly up to 28.7 µM;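 note: plate controls were DMSO vehicle for no effect and 0.29 µM artemisinin for full effect; nearly all actives have a fitted effect of over 65% in size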
# Outline: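 SYBR Green DNA fluorescence (ex 485, em 535 nm) after overnight lysis quantifies parasite growth; compound exposure lasted 72 h at 37 C on infected red cells at 2.5% hematocrit, 0.3% parasitemia (final). Artemisinin 0.29 uM and vehicle wells define normalization.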
# [11] = qHTS for differential inhibitors of proliferation of Plasmodium falciparum line W2 (AID 1883); settings: series mostly up to 28.7 µM;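 note: parasites grown with compound for 72 h before lysis and staining; 0% = vehicle wells and -100% = control inhibitor wells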
# [12] = Cell Viability - LYMP2-007 (AID 979); settings: LYMP2-007 lymphoblastoid cell viability; series mostly up to 92.2 µM;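 note: cells exposed to compound for 24 h before reading; 0% = DMSO only and the negative end = 92 µM tetraoctylammonium bromide; nearly all actives have a fitted effect of over 60% in size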
# Outline: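 Cells are seeded at 2500 per well and rested 5 hr. Compounds are then added over a concentration series for 24 hr at 37 C. CellTiter-Glo is added for 30 min at room temperature before luminescence reading.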
# [13] = Cell Viability - LYMP2-008 (AID 980); settings: LYMP2-008 lymphoblastoid cell viability, qHTS; series mostly up to 92.2 µM;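 note: cells exposed to compound for 24 h at 37 °C; % is set by controls: 0 for no effect and ±100 for the full control effect; nearly all actives have a fitted effect of over 60% in size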
# Outline: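 Cells seeded at 2500/well and rested 5 hr at 37 C; compounds added over a concentration range and incubated 24 hr at 37 C; CellTiter-Glo added, 30 min at room temperature; luminescence read and AC50 fitted with Hill model.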
# [14] = Cell Viability - LYMP2-012 (AID 982); settings: LYMP2-012 lymphoblastoid cell viability qHTS; series mostly up to 92.2 µM;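 note: cellular ATP by luciferase luminescence where a drop means cytotoxicity; cells exposed to compound for one day before reading; 0% = DMSO only and full loss = 92 µM tetraoctylammonium bromide; nearly all actives have a fitted effect of over 55% in size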
# [15] = Cell Viability - LYMP2-014 (AID 983); settings: LYMP2-014 lymphoblastoid cells, viability qHTS; series mostly up to 92.2 µM;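 note: cells exposed to compound for 24 h at 37 °C; plate controls were DMSO only for no effect and 92 µM tetraoctylammonium bromide for full effect; nearly all actives have a fitted effect of over 50% in size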
# Outline: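 Cells are plated at 2500/well and left 5 hr at 37 C. Compounds are added across a concentration range and incubated 24 hr at 37 C in complete medium. CellTiter-Glo is added, and luminescence is read after 30 min at room temperature.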
# [16] = Cell Viability - LYMP2-016 (AID 984); settings: LYMP2-016 lymphoblastoid cell viability, qHTS; series mostly up to 92.2 µM;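 note: cells exposed to compound for 24 hours at 37 °C; % is set by controls: 0 for no effect and ±100 for the full control effect; nearly all actives have a fitted effect of over 55% in size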
# Outline: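 Cells were seeded at 2500 per well and rested 5 hr before a 24 hr compound exposure at 37 C. Viability was then gauged as cellular ATP by luciferase luminescence, with AC50 values fitted to the Hill equation.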
# [17] = Cell Viability - LYMP2-018 (AID 985); settings: LYMP2-018 lymphoblastoid cells, viability (qHTS); series mostly up to 92.2 µM;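 note: plate controls were DMSO only for no effect and tetraoctylammonium bromide at 92 µM for full effect; nearly all actives have a fitted effect of over 50% in size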
# Outline: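 Seed 2500 lymphoblastoid cells per well, incubate 5 hr at 37 C, add compound and incubate 24 hr at 37 C, add CellTiter-Glo, wait 30 min at room temperature, then read luminescence.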
# [18] = Cell Viability - LYMP2-020 (AID 986); settings: series mostly up to 92.2 µM;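 note: cells exposed to compound for 24 h at 37 °C; plate controls were DMSO only for no effect and tetraoctylammonium bromide at 92 µM for full effect; nearly all actives have a fitted effect of over 55% in size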
# Outline: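 Seed 2500 cells per well and incubate 5 hr at 37 C. Add compounds at a concentration series and incubate 24 hr at 37 C. Add CellTiter-Glo, wait 30 min at RT, read luminescence, and fit a Hill curve for AC50.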
# [19] = Cell Viability - LYMP2-026 (AID 989); settings: LYMP2-026 lymphoblastoid cell viability, qHTS; series mostly up to 92.2 µM;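 note: cells exposed to compound for 24 h at 37 °C; % is set by controls: 0 for no effect and ±100 for the full control effect; nearly all actives have a fitted effect of over 50% in size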
# Outline: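 Cells are seeded at 2500 per well and held 5 hr at 37 C. Compounds are added in concentration series for 24 hr, then CellTiter-Glo reagent is applied and luminescence read.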
# [20] = Cell Viability - LYMP1-002 - Assay at 24 hr (AID 993); settings: LYMP1-002 lymphoblastoid cells viability; series mostly up to 92.2 µM; note: % is set by controls: 0 for no effect and ±100 for the full control effect
# Outline: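 Acute toxicity is measured as concentration-dependent loss of cellular ATP in a human lymphoblastoid line (Coriell LYMP1-002) after 24 h treatment in complete medium. ATP is quantified by luciferase luminescence and AC50 derived by Hill modelling.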
# [21] = measured here: cell count channel max response
# [22] = measured here: lipid channel max response
smiles,measurement,setting,value
Nc1ccn([C@@H]2O[C@H](CO)[C@@H](O)[C@H]2O)c(=O)n1,"activity change, negative = inhibition",[1]; at 57.5 µM (top of the series),-3.18% (inactive)
same,max response,[1]; [21],-16.3%
same,max response,[1]; [22],-19.1%
CCC(c1ccc(O)cc1)C(CC)c1ccc(O)cc1 (stereo unspecified),"activity change, negative = inhibition",[1]; at 57.5 µM (top of the series),9.03% (inactive)
same,max response,[1]; [21],10.5%
same,max response,[1]; [22],25.1%
CC1(C)OC2CC3C4CC(F)C5=CC(=O)C=CC5(C)C4C(O)CC3(C)[C@]2(C(=O)CO)O1 (stereo partly specified),"activity change, negative = inhibition",[1]; at 57.5 µM (top of the series),6.59% (inactive)
same,max response,[1]; [21],10.6%
same,max response,[1]; [22],23.9%
COc1ccc2ccc(=O)oc2c1CC=C(C)C,"activity change, negative = inhibition",[1]; at 57.5 µM (top of the series),9.52% (inactive)
same,max response,[1]; [21],4.48%
same,max response,[1]; [22],16.7%
OC(c1cc(C(F)(F)F)nc2c(C(F)(F)F)cccc12)C1CCCCN1 (stereo unspecified),"activity change, negative = inhibition",[1]; at 57.5 µM (top of the series),2.49% (inactive)
same,max response,[1]; [21],6.15%
same,max response,[1]; [22],10.3%
Cc1cc2nc3c(=O)[nH]c(=O)nc-3n(CC(O)C(O)C(O)CO)c2cc1C (stereo unspecified),"activity change, negative = inhibition",[1]; at 25.7 µM (top of the series),0.295% (inactive)
same,"activity change, negative = inhibition",[1]; at 57.5 µM (top of the series),10.9% (inactive) and -20.1% (inactive)
same,max response,[1]; [21],2.32% and -7.87% and -11.2%
same,max response,[1]; [22],0.677% and 3.75% and -34%
CN[C@H]1[C@@H](O[C@@H]2[C@H](O[C@@H]3[C@@H](O)[C@@H](O)[C@@H](N=C(N)N)[C@@H](O)[C@@H]3N=C(N)N)O[C@H](C)[C@@]2(O)C=O)O[C@@H](CO)[C@@H](O)[C@H]1O,"activity change, negative = inhibition",[1]; at 25.7 µM (top of the series),-5.41% (inactive)
same,max response,[1]; [21],12.5%
same,max response,[1]; [22],7.05%
CCNC(=O)[C@H]1O[C@@H](n2cnc3c(N)nc(NCCc4ccc(CCC(=O)O)cc4)nc32)[C@H](O)[C@H]1O,outcome,[2],inactive
same,"activity change, negative = inhibition",[1]; at 57.5 µM (top of the series),-1.93% (inactive)
same,max response,[1]; [21],-4.53%
same,max response,[1]; [22],-7.25%
same,outcome,[3],inactive
same,outcome,[4],inactive
same,outcome,[5],inactive
same,outcome,[6],inactive
same,outcome,[7],inactive
same,outcome,[8],inactive
same,outcome,[9],inactive
same,outcome,[10],inactive
same,outcome,[11],inactive
CCC(=C(CC)c1ccc(O)cc1)c1ccc(O)cc1,"activity change, negative = inhibition",[1]; at 25.7 µM (top of the series),-5.29% (inactive)
same,max response,[1]; [21],-17.8%
same,max response,[1]; [22],-23.1%
NCC1CCC(C(=O)O)CC1 (stereo unspecified),"activity change, negative = inhibition",[1]; at 25.7 µM (top of the series),-1.26% (inactive)
same,"activity change, negative = inhibition",[1]; at 57.5 µM (top of the series),6.78% (inactive)
same,max response,[1]; [21],-0.272% and 28.1%
same,max response,[1]; [22],-2.41% and 39.3%
CC(NCCc1ccc(O)cc1)C(O)c1ccc(O)cc1 (stereo unspecified),"activity change, negative = inhibition",[1]; at 57.5 µM (top of the series),2.67% (inactive)
same,max response,[1]; [21],13.6%
same,max response,[1]; [22],20%
NS(=O)(=O)c1cc(Cl)c(Cl)c(S(N)(=O)=O)c1,"activity change, negative = inhibition",[1]; at 25.7 µM (top of the series),-3.46% (inactive)
same,max response,[1]; [21],-9.93%
same,max response,[1]; [22],-12.7%
CS(=O)(=O)c1ccc(C2=C(c3ccccc3)C(=O)OC2)cc1,"activity change, negative = inhibition",[1]; at 57.5 µM (top of the series),14.5% (inactive)
same,max response,[1]; [21],15.3%
same,max response,[1]; [22],35.2%
C[C@@H]1C[C@H]2[C@@H]3CCC4=CC(=O)C=C[C@]4(C)[C@@]3(F)[C@@H](O)C[C@]2(C)[C@@]1(O)C(=O)CO,outcome,[12],inactive
same,outcome,[13],inactive
same,outcome,[14],inactive
same,outcome,[15],inactive
same,outcome,[16],inactive
same,outcome,[17],inactive
same,outcome,[18],inactive
same,outcome,[19],inactive
same,outcome,[20],inactive
CN(C)CCN(Cc1ccc(Cl)cc1)c1ccccn1,"activity change, negative = inhibition",[1]; at 25.7 µM (top of the series),-3.62% (inactive)
same,max response,[1]; [21],-9.2%
same,max response,[1]; [22],-15.8%
C=C1c2cccc(O)c2C(O)=C2C(=O)[C@@]3(O)C(O)=C(C(N)=O)C(=O)[C@@H](N(C)C)[C@@H]3[C@@H](O)[C@H]12,"activity change, negative = inhibition",[1]; at 25.7 µM (top of the series),1.55% (inactive)
same,max response,[1]; [21],-8.47%
same,max response,[1]; [22],-6.76%
